This is a sample that favours compounds with a hit; in the whole collection about 2.3% have one here.
Giardia killer = Giardia lamblia killing | Giardia lamblia trophozoite viability | activity change, % at 7.66 µM, hits read low | hit rate 0.15% among 340,000 | AID 540267; in the data active means activity change below about -80%; inconclusive means between about -30% and that limit;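 further: parasites exposed to compound for two days anaerobically before the ATP read; on the % scale 0 is the no-effect control and ±100 the full control effect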
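Anaerobic 48 hrs incubation at 37 deg C of 100 trophozoites/well with test compounds; ATPLite 1-Step luminescence, 15-30 min RT, reports cellular ATP as viability.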
ELG1 repair inh = blocks ELG1-dependent DNA repair in HEK293T cells | HEK293T ELG1-luciferase reporter, luminescence, 16 h; DNA damage induced by 5-fluorouridine | Potency, µM (series often up to 46.1 µM), inactives show at the top dose activity change, negative = inhibition, usual class: inhibitors | hit rate 2.3% among 330,000 | AID 504467; further: potency means the concentration at half of the fitted maximal effect; on the % scale 0 is the no-effect control and ±100 the full control effect; nearly all actives have a fitted effect of over 55% in size
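5-Fluorouridine DNA damage + compound/DMSO, 2,000 cells/well, 16 h, 37 °C/5% CO2. ONE-Glo, 30 min RT, luminescence. Readout = decrease in reporter signal.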
TRPV1 ag = agonists of human vanilloid receptor 1 (TRPV1) | Q8NER1 | TRPV1-expressing cells, Fluo-8 calcium influx, agonist mode | activation, % at 8.33 µM | hit rate 0.19% among 320,000; in the data active means activation above about 80%; inconclusive means between about 30% and that limit; further: 0% is about no effect
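TRPV1-expressing cells were cultured overnight at 35.5C and loaded with Fluo-8 calcium dye for 40 to 90 min at room temperature. After a 10 s baseline, compound was added and calcium influx was read kinetically for 3 min (ex 480/em 520 nm).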
TRPV1 potentiator = potentiators of human vanilloid receptor 1 (TRPV1); TRPV1-expressing cells, Fluo-8 calcium influx, capsaicin EC20 potentiation; hit rate 0.02% among 320,000; potentiation, % at 8.33 µM; Q8NER1; in the data active means potentiation above about 80%; inconclusive means between about 30% and that limit; further: 0% is about no effect
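TRPV1-expressing cells were cultured overnight at 35.5C and loaded with Fluo-8 calcium dye for 40 to 90 min at room temperature. After a 10 s baseline, compound was added and calcium influx was read kinetically for 3 min (ex 480/em 520 nm).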
FUS yeast rescue = suppressors of FUS proteinopathy in yeast | S. cerevisiae FUS-expressing, growth rescue, OD600, 24 h | Potency, µM (series often up to 76.6 µM), hits mostly activators | hit rate 0.24% among 390,000;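 further: potency means the concentration at half of the fitted maximal effect; plate controls were DMSO vehicle for no effect and reference control for full effect; nearly all actives have a fitted effect of over 55% in size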
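Cultures pregrown in 2.5% raffinose medium are shifted to minimal medium containing 2% galactose to express toxic FUS. Compounds are tested at several concentrations. After 24hr at 30C, growth is quantified at 600 nm absorbance.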
* marks the source's active call; other numbers are inactive results. Unless noted, the call rests on the fitted dose curve; in most records, active means well fitted curve in the direction sought with a large enough effect; inconclusive means small, poorly fitted or top-dose-only effect, or another doubt; inactive means no such curve, though single readings can be large; an effect the other way counts as inactive or inconclusive.

`C/C=C/C=C/C(=O)N1CC[C@]23c4ccccc4N[C@H]4N(C)c5cccc6c5[C@]42CCN([C@H]6C2OC2(C)C)[C@H]13` (some centres not stated) gave Giardia killer 10.1, ELG1 repair inh -14.0%, TRPV1 ag 3.2, TRPV1 potentiator -12.7 and FUS yeast rescue 15.8µM*.
Cn1c(CN2CCOCC2)nnc1SCC(=O)Nc1ccc([N+](=O)[O-])cc1O was read as Giardia killer -13.7, ELG1 repair inh 13µM*, TRPV1 ag 0.4 and TRPV1 potentiator 5.6.
For Cc1cc(N=Cc2c(O)n(-c3cccc(C(F)(F)F)c3)c(=O)c3ccccc23)no1 the results were Giardia killer 15.8, ELG1 repair inh 9.2µM*, TRPV1 ag inconclusive, TRPV1 potentiator 1.4 and FUS yeast rescue inactive.
Screening Cc1ccc(SCc2nc3ccccc3n2CC(=O)Nc2ccc(Cl)cc2)cc1 returned Giardia killer -6.7, ELG1 repair inh 7.31µM*, TRPV1 ag 3.3, TRPV1 potentiator 4.9 and FUS yeast rescue inconclusive.
For CCCCn1c(CN2CCN(c3cccc(Cl)c3)CC2)nc2c1c(=O)[nH]c(=O)n2C the results were Giardia killer 16.1, ELG1 repair inh inconclusive, TRPV1 ag 9.8, TRPV1 potentiator -9.8 and FUS yeast rescue inactive.
For O=C(Nc1nccs1)c1ccc(S(=O)(=O)NCc2cccs2)cc1 the results were Giardia killer -7.8, ELG1 repair inh 18.4µM*, TRPV1 ag 1.7, TRPV1 potentiator 0.4 and FUS yeast rescue inactive.
`Cc1ccnc(NC(=O)c2sc3ccccc3c2Cl)c1` gave Giardia killer -80.2*, ELG1 repair inh inconclusive, TRPV1 ag 19.4 and TRPV1 potentiator -11.9.
For O=C1CCCN1c1ncc(S(=O)(=O)c2ccc([N+](=O)[O-])cc2)s1 the results were Giardia killer -27.2, ELG1 repair inh -12.1%, TRPV1 ag -2.9, TRPV1 potentiator -4.5 and FUS yeast rescue inactive.
For C=CCn1c(=O)c2c3c(sc2n2c(Nc4ccc(OC)cc4)nnc12)CCCC3 the results were Giardia killer 5.8, ELG1 repair inh 8.2µM*, TRPV1 ag 5.6, TRPV1 potentiator 0.4 and FUS yeast rescue inactive.
`Cn1c(=O)c2[nH]c(CSCc3ccccc3)nc2n(C)c1=O` gave Giardia killer 4.0.
`CCOc1ccc(NC(=O)CN(C)C(=O)c2cc(-c3ccc(OC)cc3)nc3ccccc23)cc1OCC` gave Giardia killer 10.6, ELG1 repair inh 9.2µM*, TRPV1 ag 0.1, TRPV1 potentiator 24.4 and FUS yeast rescue inactive.
Screening O=C1CC(NC(=O)C(F)(F)F)c2cc3c(cc21)OCO3 (configuration not stated) returned Giardia killer 3.9, ELG1 repair inh 0.3%, TRPV1 ag 0.4, TRPV1 potentiator -22.0 and FUS yeast rescue inactive.
`COC(=O)CC1Oc2ccccc2-n2cc(-c3ccc(C)cc3)nc21` (configuration not stated) gave FUS yeast rescue inactive.
`Cc1cccc(C(=O)OCC(=O)c2c(N)n(CC(C)C)c(=O)n(C)c2=O)c1O` gave Giardia killer 1.1, ELG1 repair inh inconclusive, TRPV1 ag -4.4, TRPV1 potentiator 0.2 and FUS yeast rescue inactive.
For COc1ccccc1N1CCN(C(=O)c2ccc(S(=O)(=O)N3CCCCCC3)cc2)CC1 the results were Giardia killer -2.8, ELG1 repair inh 14.6µM*, TRPV1 ag 2.5, TRPV1 potentiator -0.9 and FUS yeast rescue inactive.
C/C(=N\O)C(C)(C)Nc1cccc(Br)c1 was read as Giardia killer 1.7, ELG1 repair inh 11.6µM*, TRPV1 ag 11.1, TRPV1 potentiator -5.9 and FUS yeast rescue inactive.
For O=C(Nc1cccs1)Nc1cc(C(F)(F)F)ccc1Cl the results were FUS yeast rescue inactive.
`CCCN(CCC)CCNC(=O)CN1C(=O)COc2ccc(S(=O)(=O)N3CCC(C)CC3)cc21` gave FUS yeast rescue inactive.
For O=C(CCc1nnc2n(Cc3ccc(F)cc3)c(=O)c3ccccc3n12)NCCN1CCOCC1 the results were Giardia killer 10.5, ELG1 repair inh 9.1%, TRPV1 ag 1.1, TRPV1 potentiator 9.0 and FUS yeast rescue inactive.
Screening Cc1ccc(S(=O)(=O)Nc2cc3c(cc2C)n(C)c(=O)c(=O)n3C)cc1 returned FUS yeast rescue inactive.
`COc1ccc(-c2nc(-c3ccccc3)c(-c3cccs3)[nH]2)cc1OC` gave Giardia killer -2.3, ELG1 repair inh 14.6µM*, TRPV1 ag 0.7, TRPV1 potentiator 1.1 and FUS yeast rescue inconclusive.
Screening CN(C(=O)CSc1nc2ccccc2n1CC(=O)N(C)C1CCCCC1)c1ccccc1 returned FUS yeast rescue inactive.
`CS(=O)(=O)c1ccc2nc(NC(=O)c3cc(-c4ccccc4)nn3-c3ccccc3)sc2c1` gave Giardia killer 4.9, ELG1 repair inh 7.31µM*, TRPV1 ag -10.5, TRPV1 potentiator 8.4 and FUS yeast rescue inactive.
Cc1ccc(S(=O)(=O)N2CCN(C(=O)c3ccc(OCc4c(C)noc4C)cc3)CC2)cc1 was read as Giardia killer -10.6, ELG1 repair inh inconclusive, TRPV1 ag -4.2, TRPV1 potentiator 6.3 and FUS yeast rescue inactive.
Screening COc1ccc(-c2cc(C(=O)Nc3c(C)nn(Cc4ccccc4Cl)c3C)no2)cc1OC returned Giardia killer 6.4, ELG1 repair inh 23.1µM*, TRPV1 ag 0.0, TRPV1 potentiator -0.8 and FUS yeast rescue inactive.
COC(=O)c1ccc(NC(=O)N2CCC(CN3CCc4ccccc4C3)CC2)cc1 was read as FUS yeast rescue inactive.
`Cc1ccc2cc(CN(CC3CCCO3)S(=O)(=O)c3c(C)ccc4nsnc34)c(=O)[nH]c2c1` (configuration not stated) gave Giardia killer -1.4, ELG1 repair inh -8.6%, TRPV1 ag -1.0, TRPV1 potentiator 3.9 and FUS yeast rescue inactive.
For CCCCCCCn1c2c(c(=N)c3ccccc31)CCC2 the results were Giardia killer 5.6, ELG1 repair inh 4.11µM*, TRPV1 ag 12.2, TRPV1 potentiator -17.5 and FUS yeast rescue inactive.
`N#Cc1c(N)nc(SCc2ccncc2)c(C#N)c1-c1cccs1` gave Giardia killer 6.4, ELG1 repair inh 5.17µM*, TRPV1 ag -0.4, TRPV1 potentiator 0.5 and FUS yeast rescue inactive.
`COc1ccc(S(=O)(=O)N2CCC(N3CCN(Cc4ccccc4)C(=O)C3=O)CC2)cc1` gave FUS yeast rescue inactive.
Screening COc1cccc(C(=O)NC(=S)Nc2ccc(N3CCCC3)cc2)c1 returned Giardia killer -1.6, ELG1 repair inh -21.3%, TRPV1 ag -7.4, TRPV1 potentiator -21.8 and FUS yeast rescue inactive.
`COc1ccccc1NC(=O)CN(Cc1ccco1)C(=O)c1ccc(-n2nc(C)cc2C)cc1` gave Giardia killer -4.4, ELG1 repair inh 23.1µM*, TRPV1 ag -1.7, TRPV1 potentiator 24.9 and FUS yeast rescue inactive.
COc1ccc2c(c1)CC(C(=O)Nc1cccc(C)c1C)CO2 (configuration not stated) was read as FUS yeast rescue inactive.

Compound activity from PubChem BioAssay.
